DT40 TDP1 no CPT = qHTS for Inhibitors of human tyrosyl-DNA phosphodiesterase 1 (TDP1): qHTS in cells in absence of CPT; DT40 Tdp1-/- hTDP1 cells, no CPT, ATP luminescence, 48 h; Potency, µM (doses to about 46.2 µM), for the others: at the top dose activity change, negative = growth inhibition, usual class: inhibitors; hit rate 15% among 420,000; AID 686978, 2013; further: on the % scale 0 is the no-effect control and ±100 the full control effect; nearly all actives have a fitted effect of over 55% in size
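A cellular qHTS used chicken DT40 cells lacking endogenous Tdp1 but carrying stably transfected human TDP1. Compounds were applied without camptothecin, and cell growth kinetics were judged by ATP-dependent luminescence after ≥48 hr.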
TGFb inhibitor = TGF-b pathway inhibition. AID 588855. HepG2 CAGA-GFP TGF-b/SMAD3 reporter, GFP fluorescence, 18 h; TGF-beta stimulated, 500 pg/mL final. hit rate 1.2% among 410,000. Potency, µM (highest dose often 46.1 µM), without a hit: at the highest dose activity, negative = inhibition, hits mostly inhibitors; further: on the % scale 0 is the no-effect control and ±100 the full control effect; nearly all actives have a fitted effect of over 65% in size
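Read-out: total well GFP (ex488/em500-530) summed from mean per-cell fluorescence. Cells: HEPG2 CAGA-GFP, 1% FBS DMEM, 18 h at 37 degrees C with 500 pg/mL final TGF-beta. Unstimulated wells served as the full-inhibition control; stimulated DMSO wells = 0%.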
HepG2 tox = kills HepG2 cells in TGF-b inhibitor counter-screen. HepG2 CAGA-GFP viability, ATP luminescence, 18 h. Potency, µM (doses to about 46.1 µM), for inactives: at the top dose activity change, negative = cytotoxicity, actives largely listed as cytotoxic. hit rate 0.76% among 410,000. AID 588856
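CellTiter-Glo luminescence gave cytotoxicity after 18 hours at 37 degrees C. The cells were HepG2 CAGA-GFP in 1% FBS DMEM, stimulated with 500 pg/mL TGF-beta after compound addition. %Activity was normalised to no-cell wells (complete cell-killing) and DMSO (no toxicity), and curves were fitted and classified.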
HT1080NT lethal = kills 2HG-producing HT-1080-NT fibrosarcoma cells. HT-1080-NT fibrosarcoma viability, CellTiter-Glo ATP luminescence, 48 h. Potency, µM (top dose mostly 46.1 µM), for inactives: top-dose activity, negative = less viability, actives largely listed as cytotoxic. hit rate 1.6% among 360,000;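 further: NT is the 2HG producing partner of a matched IDH1 knockdown line; 0% = DMSO-treated cells and -100% = media-only wells without cells; nearly all actives have a fitted effect of over 55% in size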
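750 cells/well, RPMI + 5% FBS; 2 h settle, compound pin-transfer, 48 h at 37 degrees C. CellTiter-Glo 10 min RT, luminescence. Normalized to DMSO and media-only wells.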
DT40 TDP1 CPT = DT40-hTDP1 cell growth loss with CPT; hit rate 12% among 420,000; AID 686979; Potency, µM (top dose mostly 46.2 µM), for inactives: at the top dose activity change, negative = growth inhibition, hits mostly inhibitors; chicken DT40 Tdp1-/-;hTDP1 cells + 20 nM CPT, ATP luminescence, 48 h; further: on the % scale 0 is the no-effect control and ±100 the full control effect; nearly all actives have a fitted effect of over 55% in size
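Chicken DT40 Tdp1-/- cells complemented with human TDP1, 400 cells/well, exposed to compounds plus 20 nM camptothecin for at least 48 h at 37 C; viability read as ATP content by CellTiter-Glo luminescence.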
HT1080 IDH1KD tx = HT-1080 IDH1 knockdown cell toxicity (counter line); Potency, µM (doses to about 46.1 µM), for the others: top-dose activity, negative = toxicity, hits mostly cytotoxic; hit rate 2% among 360,000; HT-1080 IDH1 knockdown viability, ATP luminescence, 48 h; AID 686971;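 further: 0% = DMSO wells and -100% = cell-free medium wells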
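Using the IDH1-knockdown HT-1080 line run in the same batch and compound series as the NT line, viability after 48 h at 37 °C was determined by CellTiter-Glo luminescence and expressed as % activity.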
An asterisk follows results filed as active; ? = inconclusive; nt = no result shown; ! = not active in a repeat. Only some compounds are listed: those with a hit (about 17% of all), similar ones and a draw of the others. The call rests on the fitted dose curve; in most records, active means well fitted curve in the direction sought with a large enough effect; inconclusive means small, poorly fitted or top-dose-only effect, or another doubt; inactive means no such curve, though single readings can be large; an effect the other way counts as inactive or inconclusive. Potency means the concentration at half of the fitted maximal effect.

SMILES | DT40 TDP1 no CPT | TGFb inhibitor | HepG2 tox | HT1080NT lethal | DT40 TDP1 CPT | HT1080 IDH1KD tx
CC1CCc2cc(F)ccc2N1C(=O)CSc1nnc2c3ccccc3n(C)c2n1 (stereo unspecified) | 20.6µM* | -35.9% | 2.1% | 5.9% | 18.4µM* | 12.9%
O=C(COc1ccc(Cl)cc1)NCCc1csc(-c2ccc(C(F)(F)F)cc2)n1 | 23.1µM* | -5.5% | -66.5% | nt | ? | nt
COc1ccc(C(=O)CC(=O)C(=O)Nc2cccc(F)c2)cc1 | 14.6µM* | 0.0% | -23.8% | -8.4% | ? | -21.5%
COC(=O)c1c(NC2=NS(=O)(=O)c3ccccc32)sc2c1CCC(C(C)(C)C)C2 (stereo unspecified) | 14.6µM* | -24.5% | -11.4% | 5.1% | 18.4µM* | 16.4%
CCCCC(NC(=O)COc1cc2c(c3oc(=O)cc(C)c13)CCC(C)(C)O2)C(=O)O (stereo unspecified) | -6.5% | -1.8% | -3.2% | 1.9% | -11.2% | -0.9%
COc1cccc(OCc2cc(C(=O)N3CCC(C(O)C(C)C)CC3)no2)c1 (stereo unspecified) | ? | 1.1% | 3.7% | 10.3% | ? | 1.5%
O=C(N/N=C/c1ccccn1)c1ccc(N/N=C/c2ccccn2)cc1 | 1.5% | 1.5% | -2.8% | 4.3% | 0.7% | 14.3%
Cc1ccc(SCC(c2ccccc2)N2CCN(CCc3ccccc3)CCC2=O)cc1 (stereo unspecified) | nt | ? | -17.1% | nt | nt | nt
CCCC(O)(c1ccc(Br)cc1)C(CN1CCOCC1)c1ccc(Cl)cc1 (stereo unspecified) | ? | ? | -53.8% | ? | ? | ?
Cc1ccccc1CC1(CO)CCCN(Cc2ccc(C#CC(C)(C)O)cc2)C1 (stereo unspecified) | ? | -20.8% | -24.6% | -23.4% | ? | -14.3%
CC(C)(Oc1ccc(Cl)cc1)C(=O)Nc1ccncc1 | ? | 6.4% | -3.4% | -3.6% | ? | -11.6%
CC(=O)N1CCN(S(=O)(=O)c2cccc(C(=O)N(Cc3ccccc3)c3cccc(C)c3)c2)CC1 | ? | -3.7% | -2.8% | -2.8% | ? | 0.2%
O=C(N/N=C/c1c(F)c(F)c(F)c(F)c1F)c1cc(-c2ccccc2)nc2ccccc12 | -28.7% | -11.3% | 4.2% | 2.7% | ? | 3.5%
COc1ccc(C(=O)c2c(C)oc3ccc(O)c(CN4CCOCC4)c23)cc1 | 18.4µM* | -16.0% | -17.0% | -7.8% | ? | -13.9%
COc1cccc(/C=N/NC(=O)c2nc(-c3ccccc3)cc(-c3ccccc3)n2)c1 | 20.6µM* | -8.1% | 24.1% | -0.7% | 16.4µM* | -1.9%
Cn1nc(C(C)(C)C)cc1C(=O)N1CCCCC1c1cc(C(=O)Nc2ccccc2Cl)no1 (stereo unspecified) | 20.6µM* | ? | -7.7% | ? | 20.6µM* | ?
CCC(C)NCCC(=O)Nc1ccc(Cl)c(S(=O)(=O)Nc2ccc(Cl)cc2)c1 (stereo unspecified) | ? | 3.9% | 3.2% | ? | ? | 14.6µM*
CCOc1ccc(OCCC(=O)OCC(=O)NCc2ccccc2)cc1 | 6.4% | 3.8% | -8.9% | -4.6% | 3.3% | -2.4%
CC(C)(C)c1ccc(C(=O)NCCc2csc3nc(-c4ccccc4F)nn23)cc1 | ? | 17.8µM* | -22.3% | nt | 20.6µM* | nt
Cc1nc(-c2ccccc2)nc2[nH]c(C(C)C)cc(=O)c12 | 20.6µM* | 5.2% | -4.4% | -16.6% | ? | 7.8%
COC(=O)CCCCCCCCCC[N+]1(C)CCCCC1 | -28.6% | 3.1% | 0.8% | -0.3% | 9.2% | 11.4%
CN(C)c1ccc(NC(=O)Nc2nc(C(N)C3CCCCC3)cs2)cc1 (stereo unspecified) | 20.6µM* | ? | -86.0% | ? | 18.4µM* | ?
CN(C)c1ccc(/C=C/c2cnnc3ccccc23)cc1 | 6.31µM* | 29.2% | -6.9% | nt | 7.08µM* | nt
CO/N=C/NC(=O)NOCc1ccc(Cl)cc1Cl | -6.7% | 1.9% | 17.9% | -8.1% | 0.6% | -11.8%
CCOc1cc(NC(=O)c2ccco2)c(OCC)cc1NC(=O)c1cc(OC)c(OC)c(OC)c1 | ? | 10.8% | -15.1% | -23.9% | ? | ?
SMILES | DT40 TDP1 no CPT | TGFb inhibitor | HepG2 tox | HT1080NT lethal | DT40 TDP1 CPT | HT1080 IDH1KD tx
CCOc1cc(/C=N/NC(=O)c2c(-c3ccccc3)noc2C)ccc1O | -7.4% | -1.0% | -5.7% | 2.4% | -22.8% | 3.3%
CCc1nc2ccc(C(=O)NCCCN(C)C)cn2c1N(C)Cc1ccc(OC)cc1 | ? | 29.3% | -19.2% | ? | ? | ?
Cc1ccc(/C=N/N2C(=S)SC(C)(C)C2N(O)C(=O)Nc2ccc([N+](=O)[O-])cc2)cc1 (stereo unspecified) | 18.4µM* | ? | -43.9% | -2.1% | ? | -19.4%
O=c1c2cnn(-c3ccc(Cl)cc3)c2ncn1Cc1ccc(Cl)cc1Cl | ? | 4.1% | 0.4% | nt | 0.4% | nt
O=C(c1ccc(F)cc1)N1CCN(c2ccccn2)CC1 | -4.1% | -0.8% | -5.4% | -0.8% | 0.1% | 0.0%
COc1ccc(N(C)S(=O)(=O)c2cccc(C(=O)N3CCN(c4ccccc4)CC3)c2)cc1 | ? | -1.6% | -1.1% | -11.6% | ? | -12.7%
COc1cccc(OC)c1C(=O)NC(=S)Nc1ccc2oc(-c3ccncc3)nc2c1 | 23.1µM* | -1.4% | 12.7% | 19.2% | 25.9µM* | 2.3%
Cc1cc2c(c(=O)o1)C(c1cccs1)C(C#N)=C(N)O2 (stereo unspecified) | 18.4µM* | 3.8% | 9.4% | -0.9% | 23.1µM* | -2.0%
O=C(Nc1nc(-c2ccccn2)cs1)c1cc2ccccc2o1 | 7.31µM* | ? | -32.0% | -25.1% | ? | ?
O=C(CN1C(=O)CCC1=O)Nc1nc(-c2ccccn2)cs1 | -7.2% | -5.2% | -7.0% | -8.3% | ? | -1.1%
CCN(CC)C(=O)Cn1c(=O)n(-c2ccc(C)c(C)c2)c(=O)c2c3c(sc21)CCCCC3 | -7.9% | 0.0% | 0.7% | nt | 5.3% | nt
CC1(Oc2cccnc2Cl)CCN(Cc2ccc(OC(F)(F)F)cc2)C1 (stereo unspecified) | 18.4µM* | -31.5% | -24.4% | -19.4% | 20.6µM* | 2.8%
Cc1[nH]c(=O)c(C#N)cc1-c1ccncc1 | 0.0596µM*! | -1.2% | -22.9% | ? | ? | -3.2%
CCNc1nc(SC)nc(N(C#N)CC(=O)OC)n1 | -28.3% | -1.4% | -3.2% | -1.9% | ? | -1.2%
